# From PubChem BioAssay (NCATS)
# Values joined by “and” are separate entries in the source; they are usually repeats but may differ in a detail not shown here. Identical values can stand only once. Results filed as inconclusive are left out. Entries that show only a call come without a potency. Active and inactive are the calls of the source. Unless noted, the call rests on the fitted dose curve; in most records, active means well fitted curve in the direction sought with a large enough effect; inconclusive means small, poorly fitted or top-dose-only effect, or another doubt; inactive means no such curve, though single readings can be large; an effect the other way counts as inactive or inconclusive.
# Experiments:
# [1] = Primary qHTS for small molecule stabilizers of the endoplasmic reticulum resident proteome: Secreted ER Calcium Modulated Protein (SERCaMP) assay (AID 1508630); details: SH-SY5Y GLuc-SERCaMP (Gaussia luciferase released on ER calcium loss) secretion, thapsigargin, luminescence; series mostly up to 38.4 µM
# How it was run: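 The SH-SY5Y reporter protocol was run at 3 concentrations up to 38.3 uM (primary) or 11 concentrations (follow-up): 16 h compound, 100 nM thapsigargin for 4 h, then extracellular luciferase luminescence.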
# [2] = target: Cytochrome P450 2D6 (Homo sapiens) (UniProt P10635); assay: Cytochrome P450 family 2 subfamily D member 6 (CYP2D6) small molecule antagonists: luciferase biochemical (cell-free) qHTS assay (AID 1645840; active means well fitted curve in the direction sought with a large enough effect in the repeat runs; an effect the other way counts as inactive or inconclusive; further: nearly all actives have a fitted effect of over 55% in size; further: potency means the concentration at half of the fitted maximal effect); details: P450-Glo CYP2D6 enzyme, luciferin luminescence, 1 h; series mostly up to 57.4 µM
# Cytochrome P450 2D6 (Homo sapiens), sequence (P10635 whole entry, looked up): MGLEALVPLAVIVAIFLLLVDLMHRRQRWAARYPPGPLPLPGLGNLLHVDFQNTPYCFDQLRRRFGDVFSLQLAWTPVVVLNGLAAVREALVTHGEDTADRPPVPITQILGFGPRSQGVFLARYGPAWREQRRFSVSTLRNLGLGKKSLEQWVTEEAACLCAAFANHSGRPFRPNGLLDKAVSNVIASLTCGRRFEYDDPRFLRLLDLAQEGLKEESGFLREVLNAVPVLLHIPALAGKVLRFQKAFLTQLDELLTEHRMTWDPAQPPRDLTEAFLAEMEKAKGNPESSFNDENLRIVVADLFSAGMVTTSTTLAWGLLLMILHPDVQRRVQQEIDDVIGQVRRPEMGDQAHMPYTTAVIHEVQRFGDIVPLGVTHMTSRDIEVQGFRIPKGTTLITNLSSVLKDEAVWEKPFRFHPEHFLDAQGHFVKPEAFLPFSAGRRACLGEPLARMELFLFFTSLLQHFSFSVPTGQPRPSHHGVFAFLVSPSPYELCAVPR
# How it was run: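 P450-Glo CYP2D6 system: proluciferin substrate converted by enzyme to luciferin, read by luminescence proportional to activity. Enzyme-substrate mix with compound 10 min at room temperature, then NADPH regeneration 1 h before detection reagent.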
# [3] = Primary qHTS for inhibitors of nuclear receptor binding SET domain protein 2 (NSD2) in an isogenic RCH-ACV NSD2 p.E1099K mutant (9B) (AID 1645876); details: RCH-ACV NSD2 E1099K (9B) viability, CellTiter-Glo, 72 h; series mostly up to 44.9 µM; further: nearly all actives have a fitted effect of over 70% in size; further: potency means the concentration at half of the fitted maximal effect
# [4] = Primary qHTS for inhibitors of nuclear receptor binding SET domain protein 2 (NSD2) in an RCH-ACV wild type WT cells (2C) (AID 1645877); details: RCH-ACV (leukaemia line) NSD2 WT (2C) viability, CellTiter-Glo, 72 h; series mostly up to 44.9 µM; further: nearly all actives have a fitted effect of over 70% in size; further: potency means the concentration at half of the fitted maximal effect
# [5] = target: Cytochrome P450 2C9 (Homo sapiens) (UniProt P11712); assay: Cytochrome P450 family 2 subfamily C member 9 (CYP2C9) small molecule antagonists: luciferase biochemical (cell-free) qHTS assay (AID 1645842; active means well fitted curve in the direction sought with a large enough effect in the repeat runs; an effect the other way counts as inactive or inconclusive; further: nearly all actives have a fitted effect of over 55% in size; further: potency means the concentration at half of the fitted maximal effect); details: P450-Glo CYP2C9 enzyme assay, luciferin luminescence; series mostly up to 57.4 µM
# Cytochrome P450 2C9 (Homo sapiens), sequence (P11712 whole entry, looked up): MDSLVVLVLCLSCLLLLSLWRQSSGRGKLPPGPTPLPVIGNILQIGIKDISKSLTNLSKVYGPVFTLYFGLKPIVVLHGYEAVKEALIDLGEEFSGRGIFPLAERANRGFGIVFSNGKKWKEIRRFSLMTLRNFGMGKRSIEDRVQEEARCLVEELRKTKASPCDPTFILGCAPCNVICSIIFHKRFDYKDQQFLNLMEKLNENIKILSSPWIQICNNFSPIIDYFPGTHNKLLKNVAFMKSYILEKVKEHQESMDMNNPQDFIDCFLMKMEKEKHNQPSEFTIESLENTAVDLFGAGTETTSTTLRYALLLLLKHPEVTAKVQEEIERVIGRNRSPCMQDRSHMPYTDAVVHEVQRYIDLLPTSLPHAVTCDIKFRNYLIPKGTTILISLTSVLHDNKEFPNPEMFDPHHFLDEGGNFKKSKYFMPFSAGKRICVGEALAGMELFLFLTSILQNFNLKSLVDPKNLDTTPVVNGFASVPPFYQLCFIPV
# How it was run: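 P450-Glo CYP2C9 system: proluciferin substrate with enzyme in mix containing 0.4% BSA, 10 min at room temperature, then NADPH regeneration solution added and incubated 1 h at 37C. Detection reagent stopped reaction; luminescence read after 20 min as RLU.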
# [6] = target: Catechol O-methyltransferase (Homo sapiens) (UniProt P21964); assay: Confirmatory Screen for Target Class Profiling of Small Molecule Inhibitors of Methyltransferases (AID 1745852; calls by dose curve; further: potency means the concentration at half of the fitted maximal effect); details: MTase-Glo luminescence, SAH detection, recombinant enzyme; measured here: COMT max response; stronger effect = lower value
# Catechol O-methyltransferase (Homo sapiens), sequence (P21964 whole entry, looked up): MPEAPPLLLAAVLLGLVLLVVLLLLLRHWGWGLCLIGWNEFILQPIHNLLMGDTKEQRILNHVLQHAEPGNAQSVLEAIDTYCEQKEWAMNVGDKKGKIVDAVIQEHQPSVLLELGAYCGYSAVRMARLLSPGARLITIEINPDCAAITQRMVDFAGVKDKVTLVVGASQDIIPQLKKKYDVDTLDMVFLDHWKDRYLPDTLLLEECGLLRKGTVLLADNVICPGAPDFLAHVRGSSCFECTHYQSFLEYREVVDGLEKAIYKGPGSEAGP
# [7] = target: Guanidinoacetate N-methyltransferase (Homo sapiens) (UniProt Q14353); assay: as above; details: MTase-Glo luminescence, SAH detection, recombinant enzyme; activity change, negative = inhibition: at 57.3 µM (top of the series) unless noted
# [8] = target: Rap guanine nucleotide exchange factor 3 (Homo sapiens) (UniProt O95398); assay: Confirmatory qHTS for antagonist of cAMP-regulated guanine nucleotide exchange factor 3 (EPAC1) (AID 1645880); details: EPAC1 Rap1B-BODIPY-GDP exchange, fluorescence; further: potency means the concentration at half of the fitted maximal effect; nearly all actives have a fitted effect of over 55% in size
# Rap guanine nucleotide exchange factor 3 (Homo sapiens), sequence (O95398 whole entry, looked up): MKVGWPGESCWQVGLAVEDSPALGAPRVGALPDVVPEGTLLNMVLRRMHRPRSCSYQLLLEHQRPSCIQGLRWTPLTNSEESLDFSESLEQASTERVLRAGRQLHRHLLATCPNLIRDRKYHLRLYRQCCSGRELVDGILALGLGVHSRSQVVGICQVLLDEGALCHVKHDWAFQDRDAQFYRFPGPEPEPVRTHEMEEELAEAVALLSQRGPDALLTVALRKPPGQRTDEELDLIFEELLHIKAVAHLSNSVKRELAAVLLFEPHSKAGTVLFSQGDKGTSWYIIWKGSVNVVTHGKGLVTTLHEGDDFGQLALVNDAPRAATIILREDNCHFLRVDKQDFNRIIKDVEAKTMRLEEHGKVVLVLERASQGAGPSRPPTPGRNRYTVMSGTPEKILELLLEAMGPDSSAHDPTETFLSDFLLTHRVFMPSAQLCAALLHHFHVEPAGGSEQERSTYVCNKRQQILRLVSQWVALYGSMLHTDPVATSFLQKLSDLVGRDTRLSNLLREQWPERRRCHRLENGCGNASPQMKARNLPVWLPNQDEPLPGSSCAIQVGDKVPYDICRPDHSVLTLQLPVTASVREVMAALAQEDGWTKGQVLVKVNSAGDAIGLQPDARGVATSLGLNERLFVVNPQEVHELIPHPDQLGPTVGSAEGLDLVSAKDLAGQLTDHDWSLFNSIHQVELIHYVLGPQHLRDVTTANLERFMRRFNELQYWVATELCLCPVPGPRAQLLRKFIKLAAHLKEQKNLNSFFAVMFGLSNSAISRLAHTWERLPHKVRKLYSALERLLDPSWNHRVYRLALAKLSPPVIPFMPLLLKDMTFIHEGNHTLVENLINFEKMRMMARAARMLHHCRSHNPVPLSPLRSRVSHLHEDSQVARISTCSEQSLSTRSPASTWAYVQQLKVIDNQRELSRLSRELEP
# How it was run: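 Released BODIPY-GDP fluoresces less than Rap1-bound BODIPY-GDP; the signal is followed at 480/540 nm at 5-min intervals over 30 min, after 5 min at room temperature. Reactions contain 100 nM EPAC1, 250 nM RAP1B-BODIPY-GDP and 50 uM GDP; results are normalized to ATA and DMSO.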
# [9] = target: Rap guanine nucleotide exchange factor 3 (Homo sapiens) (UniProt O95398); assay: Confirmatory qHTS for agonist of cAMP-regulated guanine nucleotide exchange factor 3 (EPAC1) (AID 1645881); details: EPAC1 Rap1B BODIPY-GDP exchange fluorescence, 100% = cAMP control response; series mostly up to 154 µM;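 further: EPAC1 catalysed release of BODIPY-GDP from Rap1B seen as fluorescence loss; nearly all actives have a fitted effect of over 75% in size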
# [10] = target: Rap guanine nucleotide exchange factor 4 (Homo sapiens) (UniProt Q8WZA2); assay: Confirmatory qHTS for agonist of cAMP-regulated guanine nucleotide exchange factor 4 (EPAC2) (AID 1645884); details: EPAC2 GEF activity, Rap1B-BODIPY-GDP fluorescence, percent relative to cAMP agonist control; series mostly up to 154 µM;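 further: nucleotide exchange releases bodipy-GDP from Rap1 and this lowers its fluorescence; nearly all actives have a fitted effect of over 65% in size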
# Rap guanine nucleotide exchange factor 4 (Homo sapiens), sequence (Q8WZA2 whole entry, looked up): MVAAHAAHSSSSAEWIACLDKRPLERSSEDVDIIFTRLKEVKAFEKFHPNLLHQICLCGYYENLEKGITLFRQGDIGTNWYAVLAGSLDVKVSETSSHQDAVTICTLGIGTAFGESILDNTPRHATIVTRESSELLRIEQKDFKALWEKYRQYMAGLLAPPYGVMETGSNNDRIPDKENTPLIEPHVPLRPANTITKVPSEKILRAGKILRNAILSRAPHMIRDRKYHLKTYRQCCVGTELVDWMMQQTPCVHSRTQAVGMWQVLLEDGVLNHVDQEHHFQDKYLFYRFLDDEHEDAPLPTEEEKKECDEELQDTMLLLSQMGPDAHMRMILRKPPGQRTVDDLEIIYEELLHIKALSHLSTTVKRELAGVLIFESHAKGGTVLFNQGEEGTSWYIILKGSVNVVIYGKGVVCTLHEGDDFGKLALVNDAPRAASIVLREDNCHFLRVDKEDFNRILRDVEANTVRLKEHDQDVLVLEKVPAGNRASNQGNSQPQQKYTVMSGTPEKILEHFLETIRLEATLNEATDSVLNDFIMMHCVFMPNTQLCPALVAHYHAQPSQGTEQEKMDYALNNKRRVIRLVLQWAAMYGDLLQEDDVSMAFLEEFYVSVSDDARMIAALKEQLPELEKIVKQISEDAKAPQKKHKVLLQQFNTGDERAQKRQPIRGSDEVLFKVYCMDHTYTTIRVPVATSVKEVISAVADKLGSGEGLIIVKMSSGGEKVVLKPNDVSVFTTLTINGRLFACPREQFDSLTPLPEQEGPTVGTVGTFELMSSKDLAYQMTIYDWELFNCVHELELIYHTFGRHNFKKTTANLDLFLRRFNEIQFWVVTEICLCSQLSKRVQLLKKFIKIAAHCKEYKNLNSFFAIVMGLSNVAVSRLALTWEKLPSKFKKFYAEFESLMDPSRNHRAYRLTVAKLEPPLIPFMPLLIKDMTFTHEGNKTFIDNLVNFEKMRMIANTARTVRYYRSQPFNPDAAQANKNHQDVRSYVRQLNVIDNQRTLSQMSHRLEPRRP
# [11] = target: Rap guanine nucleotide exchange factor 4 (Homo sapiens) (UniProt Q8WZA2); assay: Confirmatory qHTS for antagonist of cAMP-regulated guanine nucleotide exchange factor 4 (EPAC2) (AID 1645885); details: EPAC2 Rap1B-BODIPY-GDP exchange fluorescence, biochemical; further: potency means the concentration at half of the fitted maximal effect; nearly all actives have a fitted effect of over 25% in size
structure (smiles),measurement,setting,value
CC(C)Nc1cc(C(F)(F)F)cc2nc(NC(=O)c3cccnc3)nn12,Potency,[1],inactive
same,Potency,[2],inactive
same,Potency,[3],inactive
same,Potency,[4],inactive
COc1cc2c(Oc3ccc(-c4cnc(Nc5ccc(F)cc5)n(C)c4=O)cc3F)ccnc2cc1OCCCN1CCOCC1,Potency,[1],inactive
same,Potency,[2],inactive
same,Potency,[5],inactive
same,Potency,[3],4.09 µM (active) and 1.48 µM (active)
same,Potency,[4],4.59 µM (active) and 2.09 µM (active)
CC(C)c1cc(-c2n[nH]c(=O)n2-c2ccc3c(ccn3C)c2)c(O)cc1O,Potency,[1],inactive
same,Potency,[5],1.69 µM (active)
same,Potency,[3],25.8 nM (active) and 29.5 nM (active)
same,Potency,[4],25.8 nM (active) and 29.5 nM (active)
same,activity,[6],-27.7%
same,Potency,[7],30.4 µM (active)
COc1cccc2nc(-c3cccs3)nc(NN3C(=O)C=C(C)C3=O)c12,Potency,[1],inactive
same,Potency,[3],372 nM (active)
CNC(=O)c1ccc(-c2cnc3ncc(Cc4ccc5ncccc5c4)n3n2)cc1F,Potency,[1],inactive
same,Potency,[5],2.13 µM (active)
same,Potency,[3],inactive
same,Potency,[4],inactive
COc1cccc(Nc2c(C(N)=O)cnc3c(C)cc(S(=O)(=O)c4cccc(C(=O)N(C)C)c4)cc23)c1,Potency,[1],inactive
same,Potency,[5],0.849 µM (active)
CN1CCC(CNc2ccc3ncc(-c4cccc(OC(F)(F)F)c4)n3n2)CC1,Potency,[1],inactive
same,Potency,[2],2.39 µM (active)
same,Potency,[3],2.58 µM (active) and 4.68 µM (active)
same,Potency,[4],2.05 µM (active) and 3.32 µM (active)
same,activity,[6],-52.2%
same,Potency,[7],30.4 µM (active)
COc1cc(C(=O)NS(=O)(=O)c2ccccc2C)ccc1Cc1cn(C)c2ccc(NC(=O)OC3CCCC3)cc12,Potency,[1],inactive
same,Potency,[5],13.8 µM (active)
same,Potency,[3],inactive
same,Potency,[4],inactive
same,Potency,[8],25 µM (active)
same,outcome,[9],inactive
same,outcome,[10],inactive
same,Potency,[11],49.4 µM (active)
